# TIM10 inh: growth inhibitors of isogenic TIM10 control yeast, primary screen, counter-screen for tim10-1 yeast inhibitor project, luminescence, uHTS | 330,000 tested, 1.4% active | S. cerevisiae TIM10 strain growth, BacTiter-Glo luminescence, 24 h | inhibition, % at 10 µM | AID 463195, 2010;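 active = inhibition of 40% or more at the single tested concentration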;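 note: wild-type TIM10 isogenic control strain grown at permissive 25 °C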
# PfHsp90 set2: growth inhibition of PfHsp90-expressing yeast, primary screen, antimalarial PfHsp90 inhibitor project, S. cerevisiae, BacTiter-Glo luminescence, single point, set 2; BacTiter-Glo ATP, 48 h; yeast lacking PDR1 and PDR3 efflux regulators; inhibition, % at 9.4 µM; 310,000 tested, 0.32% active; AID 504621, 2011;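 active = every replicate shows inhibition above about 80%, whatever the replicate mean, limit read from the data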;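 note: 0% = DMSO neutral controls and 100% = 20 µM radicicol positive controls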
# NLRP3 yeast inh: NALP3 inflammasome inhibitors in reconstituted yeast, primary screen, luminescence, uHTS; Yeast reconstituted NLRP3/ASC/caspase-1, beta-gal luminescence, 24 h; inhibition, % at 10 µM; 330,000 tested, 0.39% active;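 active = inhibition of 50% or more; inactive = inhibition below 50%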;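 note: plate controls were induced DMSO wells for no effect and uninduced yeast grown without galactose for full effect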
# NALP1 inh: NALP1 inflammasome inhibitors in reconstituted yeast, colorimetric, S. cerevisiae, triplicate retest; inhibition, % at 10 µM; 280,000 tested, 0.61% active; S. cerevisiae NALP1/ASC/caspase-1 growth, X-gal OD620, 72 h; in the data active = inhibition mostly above about 24%, no sharp cut-off; inactive = mostly below about 32%
# tim23-1 inh: growth inhibitors of tim23-1 mutant yeast, primary screen, luminescence, uHTS. S. cerevisiae tim23-1 growth, BacTiter-Glo luminescence, 24 h. inhibition, % at 20 µM. 330,000 tested, 1.3% active. AID 463212, 2010;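 active = growth inhibition of the mutant yeast at or above 50%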;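 note: temperature-sensitive mutant grown at 25 °C; plate controls were DMSO-treated mutant yeast for no effect and medium wells lacking yeast for full effect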
# tim10-1 inh: growth inhibitors of tim10-1 mutant yeast, primary screen, luminescence, uHTS; S. cerevisiae tim10-1 ts strain growth, BacTiter-Glo, 24 h; inhibition, % at 20 µM; 330,000 tested, 2.2% active; AID 463190, 2010;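 active = inhibition of at least 40%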;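 note: mutant grown at 25 °C; 0% = DMSO wells with yeast and 100% = wells holding no yeast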
# tim10-1 conf: growth inhibitors of tim10-1 mutant yeast, confirmation, single concentration, luminescence, S. cerevisiae. shares compounds with tim10-1 inh. S. cerevisiae tim10-1 ts strain growth, BacTiter-Glo, 24 h. inhibition, % at 20 µM. 7,400 tested, 56% active;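 active = inhibition of yeast growth at or above a set limit in either of two repeat tests at 20 µM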;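 note: tim10-1 mutant grown at permissive 25 °C to find synthetic lethal compounds; 0% = DMSO yeast wells and 100% = medium wells without yeast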
# * = called active by the depositor; · = not tested or not shown. Hits are enriched below; roughly 4.1% of the tested compounds scored in any of these assays.
SMILES,TIM10 inh,PfHsp90 set2,NLRP3 yeast inh,NALP1 inh,tim23-1 inh,tim10-1 inh,tim10-1 conf
O=C(OC1CCCCC1=O)c1cccc(S(=O)(=O)N2CCCCC2)c1 (centres undefined),23,-17,16,·,47,43*,22
CC1CCCC(C)N1C(=O)COC(=O)C12CC3CC(CC(Cl)(C3)C1)C2 (centres undefined),21,-2,14,·,42,20,·
Cc1ccc(-c2nn(-c3ccccc3)cc2C(=O)N2CCOCC2)cc1,32,-1,-5,-1,36,40*,24
CC(C)c1ccc(S(=O)(=O)N2CCN(CC(=O)c3ccc(O)c(O)c3)CC2)cc1,22,-16,7,7,24,50*,9
c1ccc(Cn2cnc3ccccc32)cc1,-10,-7,-24,6,-8,0,·
O=[N+]([O-])c1cccnc1NCCNc1ncc(C(F)(F)F)cc1Cl,16,0,13,-3,38,41*,22
CCOC(=O)c1ccc(NC(=O)c2nc(S(=O)(=O)Cc3ccccc3)ncc2Cl)cc1,0,9,2,10,31,55*,21
CCCCN1CN(S(=O)(=O)c2ccc(OC)cc2)c2nc3ccccc3nc21,22,-31,0,8,42,46*,12
Cc1c(C=O)c(C=O)c(C)n1Cc1ccccc1,17,-9,11,37*,39,42*,21
Nc1nnc(-c2ccc(F)cc2)s1,2,3,7,12,13,11,·
COc1ccc(/C=C/C(=O)C2CC2)cc1Cn1nc(C)c([N+](=O)[O-])c1C,24,3,21,-1,25,47*,37*
O=C(CCN1C(=O)S/C(=C\c2ccccc2)C1=O)N1CCCCC1,8,11,9,-7,38,44*,39*
Cc1cccc(-n2ncc3c2CCCC3NC(=O)C2CCOCC2)c1C (centres undefined),-1,-7,17,2,17,3,·
O=C(Nc1ccccc1N1CCCCC1)c1ccc([N+](=O)[O-])o1,34,·,27,·,29,51*,51*
Cc1no[n+]([O-])c1COc1cccc(/C=C2\N=C(c3ccccc3)OC2=O)c1,12,3,8,36,11,30,·
CC(=O)c1cccc(OCC(O)CNCCOc2ccc(C)cc2)c1 (centres undefined),10,-4,24,20,-10,1,·
CC1(C)C([N+](=O)[O-])C(c2ccc(F)cc2)NC(c2ccc(F)cc2)C1[N+](=O)[O-] (centres undefined),23,-17,-2,13,36,37,·
COc1ccc2c(c1)C(=O)N(c1ccccc1C)C(=O)C2(C)C,33,7,32,-6,32,47*,30
CSC1=NCCN1C(=O)c1c(-c2c(F)cccc2Cl)noc1C,-11,-2,-3,4,-4,-10,·
O=C1/C(=C/c2ccccn2)SC(=S)N1Nc1ncc(C(F)(F)F)cc1Cl,·,3,·,·,·,·,·
COc1ccc(N2C(=O)C(Cl)=C(N3CCCC(C)C3)C2=O)cc1 (centres undefined),28,4,7,8,32,42*,29
O=C(/C=C/Nc1ccccc1O)c1ccco1,-50,14,22,11,-30,-64,·
CC1=CC(C)(C)N2C(=O)C3(SCC(=O)N3c3ccc(O)cc3)c3cc(C)cc1c32 (centres undefined),23,1,9,12,27,43*,20
COc1ccccc1C(=O)O/N=C(/c1ccncc1)c1ccc([N+](=O)[O-])cc1,30,-13,1,-3,36,47*,26
COc1ccc(/C=C/C(=O)O/N=C(\N)c2cccnc2)cc1OC,-8,-33,12,·,13,6,·
Cc1ccc(-c2csc(N3CCN(c4cc5c(cc4Cl)nc(C)n5CCN4CCCCC4)CC3)n2)cc1,9,·,19,8,47,41*,11
CCC(c1nnnn1Cc1ccccc1)N1CCN(c2ccccc2)CC1 (centres undefined),1,·,-10,2,13,41*,24
COc1ccc(C(C)(C)C)cc1NC(=O)COC(=O)C1=NNC(=O)CC1,9,18,-11,·,15,0,·

# Compound activity deposited in PubChem by several laboratories.
